Results on eight molecules are retold here after PubChem BioAssay (NCI).

Holding throughout (assay): NCI-60 one-dose screen, 48 h (100 = growth as untreated, 0 = no growth, -100 = all killed)
Holding throughout (settings): 10 µM unless noted

In assay [1] the test system is SK-MEL-2 melanoma.
Assay [2] concerns EKVX NSCLC.
For assay [3], the system named is SN12C renal.
The subject of assay [4] is UO-31 renal.
Assay [5] relates to TK-10 renal.
Assay [6] deals with ACHN renal.
The test system of assay [7] is CAKI-1 renal.
Assay [8] deals with A498 renal.
Assay [9] concerns CCRF-CEM leukemia.
The test system of assay [10] is MOLT-4 leukemia.
Assay [11] relates to SR leukemia.
Assay [12] concerns RPMI-8226 leukemia.
In assay [13] the test system is OVCAR-8 ovarian.
For assay [14], the system named is OVCAR-5 ovarian.
In assay [15] the test system is SK-OV-3 ovarian.
The test system of assay [16] is OVCAR-3 ovarian.
The subject of assay [17] is HS 578T breast.
In assay [18] the test system is NCI/ADR-RES ovarian.
Assay [19] deals with OVCAR-4 ovarian.
In assay [20] the test system is IGROV1 ovarian.

About 83,000 compounds went through this panel and 20% of them were active in at least one assay; those are over-represented in the sample as a whole.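 Cell lines were cultured in 96-well plates, exposed to a single compound concentration, and assessed for percent growth 48 hours later.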 Values without a mark were called inactive. Calls of active or inactive are those of the source. How the source made its calls: active means growth percent below 10; inactive means the rest.

Consider `Cn1c(NCCc2ccc(O)c(O)c2)nc2c1c(=O)n(Cc1ccc(Cl)c(Cl)c1)c(=O)n2C`, for which the growth in [1] is 91.2%; in assay [2], 81.2%; in assay [3], 71.5%; in [4], 34%; in assay [5] it was 65.9%; in assay [6], 41.8%. For the same molecule, the growth is 62.8% in [7]; 98.4% in assay [8]; 17.8% in assay [9]; 11.8% in [10]; 56% in [11]; 19.1% in [12]. In addition, the growth in assay [13] was 74.4%; in assay [14], 83.1%; in [15], 81%; in [16], 64.9%; in assay [17] it was 75.6%; in assay [18], 77.3%.

On to `NNCCc1ccc(NC(=O)CCCc2ccc(/C=C/C(=O)NO)cc2)cc1`, for which the growth in [1] was 52.4%; in assay [2], 69.2%; in assay [3], 55.8%; in assay [4] it was 49.2%; in assay [5] it was 76.5%; in [6] it was 88.3%. For the same molecule, the growth is 93.6% in assay [7]; 47% in assay [8]; 16.5% in assay [9]; 12.1% in [10]; 18.2% in assay [11]; 37.5% in assay [12]. Moreover, the growth in assay [13] was 8.02% (active); in assay [14], 71.4%; in assay [19] it was 29.9%; in [15], 64.1%; in [16] it was 55.3%; in assay [17], 21.2%. Further, the growth in assay [18] was 44.3%.

For `CCOC(=O)c1sc2nc(-c3cccc(OC)c3)nc(N3CCOCC3)c2c1C`, the growth in assay [1] was 93.2%; in [2], 87.7%; in assay [3], 87.5%; in [4], 79.7%; in [5], 98.1%; in assay [6], 103%. Also, the growth was 79.8% in assay [7]; 101% in assay [8]; 98.4% in assay [9]; 93.1% in assay [10]; 98.4% in [11]; 87.8% in [12]. Further, the growth was 102% in assay [13]; 96.6% in assay [14]; 96.2% in assay [19]; 87.3% in assay [20]; 108% in assay [16]; 104% in assay [17]. Besides, in assay [18], the growth is 90%.

Take `O=C(C(=O)c1ccc2c(c1)OCO2)c1ccc2c(c1)OCO2`: the growth in assay [1] is 112%; in [2], 124%; in [3] it was 107%; in [4], 100%; in assay [5] it was 105%; in [6] it was 111%. The growth in assay [7] is 107%; in assay [8], 98.1%; in assay [9], 95.6%; in assay [10] it was 117%; in assay [11] it was 106%; in [12] it was 101%. In addition, the growth is 95.3% in [13]; 109% in assay [14]; 99.8% in assay [19]; 114% in assay [15]; 124% in [20]; 105% in assay [16]. Besides, the growth in [18] was 117%.

Regarding `Brc1ccc(-c2csc(Nc3ccccn3)n2)cc1`, the growth in assay [1] was 69.8%; in assay [2], 70%; in assay [3], 95.7%; in [4], 75.8%; in [5], 101%; in assay [6], 217%. The growth in assay [7] is 84.2%; in assay [8], 91.3%; in assay [9], 74.8%; in [10], 82.6%; in assay [11] it was 68.8%; in [12] it was 68%. Moreover, the growth in assay [13] is 101%; in [14] it was 92.4%; in [19], 50%; in assay [20] it was 79.4%; in [16], 82.9%; in assay [17] it was 114%. For the same molecule, the growth in assay [18] was 74%.

For the molecule `C(=N/Nc1ncc(-c2cc3cc(-c4ccccc4)ccc3o2)s1)/c1cccs1`, the growth in assay [1] is 99.7%; in assay [2], 94.9%; in [3], 87.6%; in assay [4], 84.8%; in assay [5], 97.5%; in assay [6] it was 97.9%. For the same molecule, the growth in [7] is 103%; in assay [8], 32.5%; in assay [9], 97.5%; in [10] it was 96.5%; in assay [11] it was 79%; in assay [12] it was 70.4%. In addition, the growth is 99.5% in assay [13]; 93.9% in assay [14]; 89.6% in assay [19]; 113% in [15]; 97.1% in [16]; 107% in [17]. Further, in assay [18], the growth was 101%.

For `O=C(CCl)Oc1ccc(-c2ccccc2)c(Br)c1`, the growth in assay [1] is 104%; in [2], 115%; in [3] it was 109%; in [4], 92.8%; in assay [5], 105%; in [6] it was 108%. Moreover, the growth in [7] was 98.5%; in [8], 95%; in assay [9] it was 118%; in assay [10], 105%; in [11], 96.9%; in assay [12], 106%. For the same molecule, the growth is 103% in [13]; 107% in assay [14]; 105% in assay [19]; 104% in [15]; 108% in assay [16]; 108% in [17]. Moreover, the growth in [18] was 103%.

As for `COc1cc(/C=C/c2cc(/C=C/c3ccc(O)c(OC)c3)n(-c3c(Cl)cccc3Cl)c(=O)n2)ccc1O`, the growth in [1] was 82.9%; in assay [2], 41.4%; in assay [3], 27.8%; in assay [4], 25.2%; in assay [5] it was 86%; in [6], 37.8%. In addition, the growth in assay [7] is 63.2%; in assay [8], 78.5%; in assay [9] it was 10.4%; in [10] it was 9.71% (active); in assay [11], 4.12% (active); in [12] it was 0.562% (active). In addition, the growth was 7.53% (active) in assay [13]; 56.3% in [19]; 47.7% in assay [15]; 33.5% in assay [20]; 10.7% in assay [16]; 36.3% in [17]. Besides, the growth in [18] is 55.2%.
